Laboratory results reported in PubChem BioAssay (Tox21).
Inconclusive results are not listed. Active and inactive are the calls of the source. Unless noted, the call rests on the fitted dose curve; in most records, active means well fitted curve in the direction sought with a large enough effect in the repeat runs; inconclusive means weak or mixed curves; inactive means no such curve, though single readings can be large; an effect the other way counts as inactive or inconclusive.

Assays:
[1] = target: Retinoic acid receptor RXR-alpha (Homo sapiens) (UniProt P19793); test: qHTS assay to identify small molecule agonists of the RXR signaling pathway (AID 1159527; calls by dose curve; further: nearly all actives have a fitted effect of over 35% in size)
Chain of Retinoic acid receptor RXR-alpha (Homo sapiens) (P19793 whole entry, looked up): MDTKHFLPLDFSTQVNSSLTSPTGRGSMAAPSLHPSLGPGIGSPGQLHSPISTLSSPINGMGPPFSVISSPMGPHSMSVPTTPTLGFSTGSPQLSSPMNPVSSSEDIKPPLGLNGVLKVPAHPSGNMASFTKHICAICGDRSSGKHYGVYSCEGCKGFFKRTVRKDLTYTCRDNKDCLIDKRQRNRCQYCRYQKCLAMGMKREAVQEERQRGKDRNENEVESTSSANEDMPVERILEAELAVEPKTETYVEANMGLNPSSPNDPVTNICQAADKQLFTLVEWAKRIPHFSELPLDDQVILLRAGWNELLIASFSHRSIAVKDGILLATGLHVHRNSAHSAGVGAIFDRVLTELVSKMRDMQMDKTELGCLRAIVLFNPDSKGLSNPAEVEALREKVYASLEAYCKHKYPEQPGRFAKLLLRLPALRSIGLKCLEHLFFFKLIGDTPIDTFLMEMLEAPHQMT
Summary of the method: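 GeneBLAzer RXR-alpha-UAS-bla HEK 293T cells in 2% charcoal-stripped FBS medium were exposed to compounds for 16 hr at 37 C in agonist mode. Beta-lactamase reporter read as 460/530 nm FRET ratio after 2 hr substrate loading.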

[2] = qHTS assay to identify small molecule agonists of the RXR signaling pathway - cell viability counter screen (AID 1159529); further: series mostly up to about 77 µM; nearly all actives have a fitted effect of over 50% in size
Summary of the method: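 RXR-alpha-UAS-bla HEK 293T cells in medium with 2% charcoal-stripped FBS were pre-incubated 5 hr, then compound-treated 16 hr at 37 C. Viability was read by CellTiter-Glo luminescence in the same wells as the beta-lactamase assay, with tetraoctyl ammonium bromide as positive control.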

[3] = qHTS assay to identify small molecule antagonists of the retinoid acid receptor (RAR) signaling pathway - cell viability counter screen (AID 1159551); further: nearly all actives have a fitted effect of over 35% in size
Summary of the method: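 Cells (C3RL4) are plated, incubated overnight, dosed with compound in DMSO, then given retinol at 1 uM final. After 6 h at 37 C, CellTiter-Glo is added and luminescence read following 30 min at room temperature.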

[4] = qHTS assay to identify small molecule antagonists of the estrogen related receptor (ERR) signaling pathway from Tox21 library - cell viability counter screen (AID 1224834); further: nearly all actives have a fitted effect of over 30% in size
Summary of the method: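 ERR cells, 2,000/well; 6 h settle at 37 C/5% CO2; pin-tool compound transfer in DMSO; 17.5 h at 37 C; CellTiter-Fluor, 30 min; fluorescence intensity.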

[5] = target: Luciferin 4-monooxygenase (Photinus pyralis) (UniProt P08659); test: qHTS assay to identify small molecule inhibitors of firefly luciferase (AID 1224835); further: series mostly up to about 120 µM; nearly all actives have a fitted effect of over 25% in size
Chain of Luciferin 4-monooxygenase (Photinus pyralis) (P08659 whole entry, looked up): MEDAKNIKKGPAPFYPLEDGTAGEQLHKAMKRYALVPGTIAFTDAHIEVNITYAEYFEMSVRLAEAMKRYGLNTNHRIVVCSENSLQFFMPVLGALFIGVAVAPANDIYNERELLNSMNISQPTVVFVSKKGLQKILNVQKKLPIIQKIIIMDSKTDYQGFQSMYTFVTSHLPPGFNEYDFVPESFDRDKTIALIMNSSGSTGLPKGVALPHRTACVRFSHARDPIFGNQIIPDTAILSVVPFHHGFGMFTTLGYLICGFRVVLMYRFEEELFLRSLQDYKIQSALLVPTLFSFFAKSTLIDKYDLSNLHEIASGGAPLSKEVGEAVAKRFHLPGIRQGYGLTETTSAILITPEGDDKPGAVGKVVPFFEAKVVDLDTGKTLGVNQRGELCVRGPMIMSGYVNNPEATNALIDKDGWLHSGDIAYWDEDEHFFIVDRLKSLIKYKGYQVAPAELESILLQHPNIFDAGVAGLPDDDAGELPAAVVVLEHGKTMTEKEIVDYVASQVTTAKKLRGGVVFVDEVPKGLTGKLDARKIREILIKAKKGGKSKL
Summary of the method: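 Biochemical qHTS: compounds run as interplate titrations against purified firefly enzyme, with D-luciferin and ATP each at its KM concentration. Light output recorded by CCD imaging.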

[6] = qHTS assay to identify small molecule agonists of the constitutive androstane receptor (CAR) signaling pathway - cell viability counter screen (AID 1224836); further: series mostly up to about 92 µM; nearly all actives have a fitted effect of over 45% in size
Summary of the method: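 HepG2 cells stably carrying hCAR and a CYP2B6-2.2kb reporter; 15-concentration compounds plus PK11195 (final 0.75 uM), 23 hr at 37 C/5% CO2. Viability read by CellTiter-Fluor fluorescence.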

[7] = qHTS assay to identify small molecule antagonists of the constitutive androstane receptor (CAR) signaling pathway - cell viability counter screen (AID 1224837); further: series mostly up to about 92 µM; nearly all actives have a fitted effect of over 45% in size
Summary of the method: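 Viability was measured with CellTiter-Fluor in a HepG2 line carrying stably transfected hCAR and a CYP2B6-2.2kb construct. Cells were exposed for 23 hr at 37 C to 15 compound concentrations with 50 nM CITCO as agonist.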

[8] = qHTS assay to identify small molecule antagonists of the estrogen related receptor signaling pathway with the pleiotropic PPARgamma coactivator (PGC) from Tox21 10K library - cell viability counter screen (AID 1224840; active means well fitted cell-killing curve with a large enough effect in the repeat runs, not every such curve was filed as active; further: nearly all actives have a fitted effect of over 40% in size)
Summary of the method: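 Multiplexed viability counter screen in the PGC/ERR cell line: cells treated with DMSO-dissolved compounds for 17.5 hours at 37 C, then viability measured as CellTiter-Fluor fluorescence.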

[9] = qHTS assay to identify small molecule antagonists of the retinoic acid receptor (RAR) signaling pathway (AID 1159552; further: nearly all actives have a fitted effect of over 50% in size)
Summary of the method: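 Retinol signaling pathway inhibitors screened in C3RL4 RARE-luciferase reporter cells seeded overnight at 37 C, then compounds added with 1 uM (final) retinol as pathway substrate. After 6 hr at 37 C, luciferase luminescence read after 30 min at room temperature.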

[10] = qHTS assay to identify small molecule agonists of the retinoic acid receptor (RAR) signaling pathway (AID 1159553)
Summary of the method: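 Seed C3RL4 reporter cells at 1,000 per well and incubate overnight at 37 C. Add compounds in DMSO, incubate 6 hr. Add luciferase reagent, wait 30 min at room temperature, read luminescence.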

[11] = target: Nuclear receptor subfamily 1 group I member 3 (Homo sapiens) (UniProt Q14994); test: qHTS assay to identify small molecule antagonists of the constitutive androstane receptor (CAR) signaling pathway (AID 1224838);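 further: HepG2 cells stably expressing hCAR with CYP2B6 luciferase reporter stimulated by CITCO; nearly all actives have a fitted effect of over 40% in size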
Chain of Nuclear receptor subfamily 1 group I member 3 (Homo sapiens) (Q14994 whole entry, looked up): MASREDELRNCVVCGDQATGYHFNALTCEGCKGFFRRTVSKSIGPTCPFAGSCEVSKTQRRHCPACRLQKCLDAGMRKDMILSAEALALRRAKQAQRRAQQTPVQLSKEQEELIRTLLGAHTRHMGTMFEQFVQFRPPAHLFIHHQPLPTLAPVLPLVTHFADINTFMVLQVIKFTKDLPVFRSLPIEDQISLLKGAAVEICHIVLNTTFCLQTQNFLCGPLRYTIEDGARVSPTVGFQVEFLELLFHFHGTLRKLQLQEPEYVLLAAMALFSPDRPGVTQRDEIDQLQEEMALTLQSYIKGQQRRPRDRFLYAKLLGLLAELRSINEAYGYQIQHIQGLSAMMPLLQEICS
Summary of the method: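 Antagonist mode used CITCO at a final 50 nM to activate CAR in human hepatoma HepG2 cells carrying stable hCAR and a 2.2 kb CYP2B6 promoter-luciferase construct. Compounds were tested at 15 concentrations over 24 h, with luminescence as the end point.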

[12] = target: Nuclear receptor subfamily 1 group I member 3 (Homo sapiens) (UniProt Q14994); test: qHTS assay to identify small molecule agonists of the constitutive androstane receptor (CAR) signaling pathway (AID 1224839); further: series mostly up to about 92 µM; nearly all actives have a fitted effect of over 15% in size
Summary of the method: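 HepG2 cells stably co-transfected with hCAR and a CYP2B6-2.2kb luciferase reporter; compounds at 15 concentrations with 0.75 uM PK11195 present. After 24 hr at 37 C, luciferase read by ONE-Glo luminescence.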

[13] = qHTS assay to identify small molecule antagonists of the estrogen related receptor (ERR) signaling pathway - cell viability counter screen (AID 1224818); further: series mostly up to about 46 µM
Summary of the method: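 ERR cells, 2,000/well; 6 h settle at 37 C/5% CO2; compound pin transfer (DMSO); 17.5 h at 37 C; CellTiter-Fluor, 30 min, fluorescence read.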

[14] = qHTS assay to identify small molecule antagonists of the estrogen related receptor (ERR) signaling pathway (AID 1224819;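 further: luminescence from an ERR-driven luciferase reporter measured with One-Glo reagent; series mostly up to about 46 µM; nearly all actives have a fitted effect of over 50% in size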)
Summary of the method: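 qHTS in ERR cells, 2,000/well, 1536 format. Cpd (DMSO) added after 6 h settle, 18 h 37 C. One-Glo luminescence, 30 min RT.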

[15] = qHTS assay to identify small molecule agonists of the estrogen related receptor (ERR) signaling pathway (AID 1224820)
Summary of the method: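 Luminescence readout (One-Glo, 30 min RT) from NTP-supplied ERR cell line exposed to compounds for 18 h at 37 C. Cells seeded 2,000 per well and pre-incubated 6 h before pin-tool compound transfer.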

[16] = tested on: estrogen-related receptor alpha (ERRalpha) with PGC-1alpha coactivator, human; test: qHTS assay to identify small molecule antagonists of the estrogen related receptor signaling pathway with the pleiotropic PPARgamma coactivator (PGC) (AID 1224821; calls by dose curve;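 further: series mostly up to about 46 µM; lower luminescence signal means antagonism of PGC/ERR signalling; nearly all actives have a fitted effect of over 50% in size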)
Summary of the method: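 PGC/ERR reporter cells; 6 h pre-incubation 37 C/5% CO2; pin-tool compound in DMSO, 18 h 37 C; One-Glo added, 30 min RT; luminescence read. qHTS antagonist mode.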

[17] = qHTS assay to identify small molecule antagonists of the estrogen related receptor signaling pathway with the pleiotropic PPARgamma coactivator (PGC) cell viability counter screen (AID 1224822;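 further: series mostly up to about 46 µM; viability read after 17.5 h compound exposure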)
Summary of the method: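 Multiplexed viability counter screen run in PGC/ERR cells treated with compounds for 17.5 h at 37 C; live-cell protease signal measured by CellTiter-Fluor fluorescence.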

[18] = qHTS assay to identify small molecule agonists of the estrogen related receptor signaling pathway with the pleiotropic PPARgamma coactivator (PGC) (AID 1224823)
Summary of the method: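 Luminescence readout (One-Glo, 30 min RT) from PGC/ERR cell line treated 18 h at 37 C with pin-tool-delivered DMSO compound solutions; cells plated 6 h before dosing. Quantitative HTS format.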

[19] = qHTS assay to identify small molecule antagonists of the estrogen related receptor signaling pathway with the pleiotropic PPARgamma coactivator (PGC) from Tox21 10K library (AID 1224841; call rule not given here)
Summary of the method: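 Steps: plate 2,000 PGC/ERR cells per well; incubate 6 h at 37 C with 5% CO2; transfer compounds from DMSO stocks by pin tool; incubate 18 h at 37 C; add One-Glo; measure luminescence 30 min later.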

[20] = qHTS assay to identify small molecule agonists of the estrogen related receptor signaling pathway with the pleiotropic PPARgamma coactivator (PGC) from Tox21 10K library (AID 1224842); further: nearly all actives have a fitted effect of over 15% in size
Summary of the method: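 PGC/ERR reporter cell line, 2,000 cells per well, incubated 6 h at 37 C before 23 nL compound in DMSO was added. After 18 h at 37 C, One-Glo luminescence read following 30 min at room temperature.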

Measured: Potency

O=C(O)c1cccc([N+](=O)[O-])c1
inactive: [1] | [2] | [3] | [4] | [5] | [6] | [7] | [8]

O=NO
inactive: [1] | [2] | [3] | [9] | [10] | [4] | [6] | [7] | [11] | [12] | [8]

O=C(O)CCCCC(=O)O
inactive: [1] | [2] | [3] | [4] | [5] | [6] | [7] | [8]

NC(=O)c1cnccn1
not listed: [9] | [10]
inactive: all other assays above

NS(=O)(=O)c1cc(C(=O)O)c(NCc2ccco2)cc1Cl
inactive: [2] | [3] | [10] | [4] | [5] | [6] | [7] | [8] | [19] | [20]
